Assay outcomes as filed in PubChem.
In the library only some 1.2% were active in any assay of this set; here they are far more common.
KCNH2 3.1 block: blocks the human KCNH2 3.1 channel isoform. U2OS KCNH2 3.1, thallium flux FluxOr; active compounds read low. hit rate 0.95% among 340,000. activity change, % (tested at about 1.8 µM). AID 720553;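 active = maximum activity change below -70%; inconclusive = maximum activity change from -70% to -50%; inactive = maximum activity change above -50%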;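 also: thallium influx rate constant from kinetic fluorescence after stimulation buffer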
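U2OS cells transduced with KCNH2 3.1 mutant virus (1.77 x 10^8 /mL, 4 h), plated overnight at 37 C, loaded 45 min with FluxOr dye plus Red40 quencher. Thallium flux rate constant from kinetic reads after stimulation buffer, normalised to controls.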
RGS4 inh: human RGS4 inhibition | Transcreener GDP fluorescence polarization, RGS4-accelerated GTP hydrolysis | Potency, µM (series often up to 114 µM), for the others: at the highest dose activity change, negative = inhibition, actives largely listed as inhibitors | hit rate 0.039% among 390,000; also: potency is read from the fitted curve at half-maximal effect; nearly all actives have a fitted effect of over 75% in size
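MLSMR compounds (23 nl, pin-transferred) preincubated 10 min at room temperature with a 500nM (2x) first reagent, then RGS4 at 900nM (2x) plus Transcreener GDP mix added; fluorescence polarization (620/688 nm) read before and after 90 min at 30 °C.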
hERG WT inh: blocks the wildtype human KCNH2 potassium channel | Q12809 | U2OS, BacMam KCNH2, thallium flux FluxOr; active compounds read low | activity change, % at 1.84 µM | hit rate 0.37% among 340,000;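 active = maximum activity change below -70%; inconclusive = maximum activity change between -70% and -50%; inactive = maximum activity change above -50%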
Target sequence (Q12809 whole entry, looked up): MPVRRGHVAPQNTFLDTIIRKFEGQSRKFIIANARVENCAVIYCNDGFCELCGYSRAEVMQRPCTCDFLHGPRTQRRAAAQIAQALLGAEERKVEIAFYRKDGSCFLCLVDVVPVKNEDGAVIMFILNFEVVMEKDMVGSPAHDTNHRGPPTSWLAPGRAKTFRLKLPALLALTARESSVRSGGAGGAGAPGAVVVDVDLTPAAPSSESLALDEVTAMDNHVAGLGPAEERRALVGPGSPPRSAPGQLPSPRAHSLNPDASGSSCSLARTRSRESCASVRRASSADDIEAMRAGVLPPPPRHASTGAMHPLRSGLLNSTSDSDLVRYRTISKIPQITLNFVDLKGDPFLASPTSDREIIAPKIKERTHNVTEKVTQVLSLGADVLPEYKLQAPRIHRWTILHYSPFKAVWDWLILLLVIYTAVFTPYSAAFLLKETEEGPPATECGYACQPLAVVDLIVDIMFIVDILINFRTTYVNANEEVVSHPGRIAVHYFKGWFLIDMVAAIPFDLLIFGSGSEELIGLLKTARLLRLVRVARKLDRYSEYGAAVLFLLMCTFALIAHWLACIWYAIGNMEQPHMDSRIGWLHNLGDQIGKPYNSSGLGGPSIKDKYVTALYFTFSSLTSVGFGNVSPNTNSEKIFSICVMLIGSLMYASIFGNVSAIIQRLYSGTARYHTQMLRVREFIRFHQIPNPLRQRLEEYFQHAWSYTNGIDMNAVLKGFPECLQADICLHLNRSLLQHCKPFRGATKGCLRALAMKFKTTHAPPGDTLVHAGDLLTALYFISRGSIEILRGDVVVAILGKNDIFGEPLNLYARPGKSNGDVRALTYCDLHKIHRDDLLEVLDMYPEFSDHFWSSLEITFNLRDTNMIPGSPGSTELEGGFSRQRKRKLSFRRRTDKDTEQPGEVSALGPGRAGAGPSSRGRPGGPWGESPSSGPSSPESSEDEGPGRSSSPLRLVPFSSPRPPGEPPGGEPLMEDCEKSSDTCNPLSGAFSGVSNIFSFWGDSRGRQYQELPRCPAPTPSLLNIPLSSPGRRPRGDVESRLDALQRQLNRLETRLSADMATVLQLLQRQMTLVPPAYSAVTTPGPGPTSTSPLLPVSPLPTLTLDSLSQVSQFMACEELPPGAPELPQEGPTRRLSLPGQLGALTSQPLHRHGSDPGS
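U2OS cells were transduced with wild-type KCNH2 virus (2.03 x 10^8 / mL) for 4 h at room temperature, then cultured overnight at 37 C. Thallium flux was read with FluxOr dye. Rate constants were normalized to DMSO controls.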
GCN5L2 inh: GCN5L2 (KAT2A) acetyltransferase inhibition. GCN5L2 HAT assay, ThioGlo1 CoA-SH fluorescence. Potency, µM (series often up to 58.9 µM), inactives show at the highest dose activity change, negative = inhibition, most hits filed as inhibitors. hit rate 0.21% among 390,000. AID 504327; also: potency is read from the fitted curve at half-maximal effect
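Free CoA generated was detected with ThioGlo1 (50uM) fluorescence at Ex340nm/Em540nm, read immediately and after 20 min at room temperature. Enzyme, 20 nM in HEPES pH 7.5 buffer, saw compounds 15 min before adding 75uM H3(1-25) peptide and 70uM acetyl-CoA.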
Pin1 inhibitor: blocks the human prolyl isomerase Pin1 | Q13526 | Pin1 FP peptide displacement, HiFluor488, 10 min | Potency, µM (doses to about 115 µM), without a hit: at the top dose activity, negative = inhibition, usual class: inhibitors | hit rate 0.009% among 390,000; active = well fitted inhibition curve with a large enough effect in the polarisation, with a control signal flat, not every such curve was filed as active; inconclusive = small, poorly fitted or top-dose-only effect, or effect the other way, or a change in a side signal; inactive = no such curve, though single readings can be large or run the other way; the % refers to the polarisation; also: potency is read from the fitted curve at half-maximal effect
Tb PGK inh: blocks T. brucei phosphoglycerate kinase. P07378. PGK/GAPDH coupled, Kinase-Glo luminescence, 60 min. Potency, µM (highest dose often 57.5 µM), for inactives: at the top dose activity change, negative = inhibition, hits mostly inhibitors. hit rate 0.043% among 380,000; also: potency is read from the fitted curve at half-maximal effect; nearly all actives have a fitted effect of over 60% in size
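Recombinant glycosomal PGK reaction used 1,3-bisphosphoglycerate generated in-well by GAPDH (100nM final) in 100mM TEA pH 7.6, 5mM MgCl2, 0.01% Tween-20. After 60 minutes at room temperature, ATP was read by Kinase-Glo Plus luminescence end-point.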
An asterisk follows results filed as active; i = inactive; ? = inconclusive; · = not tested or not shown; [ ] = another dose, or the depositor's remark. Unless noted, calls follow the shape of the dose curve; as a rule, active = well fitted curve in the direction sought with a large enough effect; inconclusive = small, poorly fitted or top-dose-only effect, or another doubt; inactive = no such curve, though single readings can be large; an effect the other way counts as inactive or inconclusive. % is scaled to controls: 0 for no effect and ±100 for the full control effect.

SMILES | KCNH2 3.1 block | RGS4 inh | hERG WT inh | GCN5L2 inh | Pin1 inhibitor | Tb PGK inh
COc1ccc(-c2cc(C(=O)N3CCN(c4ccccc4OC)CC3)c3cc(C(C)C)ccc3n2)cc1 | · | 2% | · | -12% | 32% | 8%
CCOc1ccc(-c2c(C)n(-c3ccc(OCC)cc3)c3[n+]2CCCCC3)cc1 | -112* | -8% | -8 | -6% | -3% | 8%
CCCOc1ccc2[nH]cc(C3=CCNCC3)c2n1 | · | 10%[56.9 µM] | · | -11% | · | ·
CCN1C[C@@]2(COC)CCC(OC)[C@]34C5C[C@]6(O)[C@@H](OC)C[C@](OC(C)=O)(C([C@H](OC)C23)[C@H]14)C5[C@H]6OC(=O)c1ccc(OC)cc1 (stereo partly drawn) | · | · | · | -8% | · | ·
CCCOc1ccc(C(C)=O)cc1Cc1c(O)[nH]c(=S)[nH]c1=O | 2 | ? | 9 | ? | -8% | i
Cc1cc(/C=C2\C(=O)NC(=O)N(c3ccccc3F)C2=O)c(C)n1-c1cc(C(=O)O)cc(C(=O)O)c1 | -5 | 23% | -22 | -10% | · | 11µM*
C=CCn1c(O)c(C=NC2CCN(Cc3ccccc3)CC2)c(=O)[nH]c1=O | -10 | 11% | 4 | -20% | -1% | i
Nc1c([N+](=O)[O-])ccc(Oc2ccccc2)c1Cl | · | · | · | 5% | · | ·
COc1cccc(NC(=O)CSC2=Nc3ccccc3C3=NC(CCC(=O)NCCc4ccccc4)C(=O)N23)c1 (stereo not drawn) | · | -2% | · | -7% | 21% | -5%
CC(=O)N1CC[N+](C)(C)CC1 | · | ? | · | 20µM* | · | ·
CC1(C(=O)O)CCCC2(C)c3cc(O)ccc3CCC12 (stereo not drawn) | 14 | 37% | -15 | · | 1% | -5%
C/C1=C/C(=O)O[C@@H]2C[C@@H](CC[C@H](C)/C=C\CC1)O[C@@](O)(C1CSC(=O)N1)C2 (stereo partly drawn) | · | · | · | -13% | · | ·
C[N+](C)(C)Cc1ccccc1 | 7 | 15% | -1 | -1% | -13% | 3%
COc1cc2c(cc1O)C[C@H]1c3c(cc(O)c(OC)c3-2)CCN1C | -11 | -8% | 27 | -11% | 0% | 1%
COC(=O)C1=C(c2ccc(Cl)c(C(F)(F)F)c2)C[C@@H]2CC[C@H]1N2C(=O)NCc1cc(C)oc1C(F)(F)F | -89* | -9% | -11 | -17% | 2% | 5%
CCSC1=NN1c1cc(C)nc(N)n1 | -95* | -17%[56.9 µM] | 0 | -2% | -3% | i
Cc1ccsc1C(=O)C1CCCN(Cc2cccn2-c2ccccn2)C1 (stereo not drawn) | -75* | -3% | -26 | -1% | 4% | -1%
Cc1cc2c(C(C)C)c(O)c(O)c(C=O)c2c(O)c1-c1c(C)cc2c(C(C)C)c(O)c(O)c(C=O)c2c1O | · | 4.2µM* | · | 7.9µM* | · | ·
CC1=CC(=O)NP(=O)(Oc2ccc3ccccc3c2)N1 (stereo not drawn) | -13 | ? | -4 | 32µM* | 2% | -2%
O=P(Oc1ccccc1)(Oc1ccccc1)C(Nc1ccccc1)c1ccccc1 (stereo not drawn) | -70* | 27% | 3 | -4% | -9% | 2%
CCNc1nc(Cl)nc(NCC)n1 | · | · | · | 28µM* | · | ·
CCOc1ccc(-n2nc3c(=S)[nH]nc(C)c3c2C)cc1 | 3 | -9% | 26 | -2% | 31% | 3%
Cc1ccccc1N1C(=O)/C(=C/c2ccco2)C(=O)NC1=S | · | · | · | 2.2µM* | · | ·
COC(=O)c1cc(Oc2ccc(Cl)cc2Cl)ccc1[N+](=O)[O-] | · | · | · | -17% | · | ·
CC(C)CN1CC[C@@]2(CCCN(C(=O)Oc3ccccc3)C2)C1 | · | · | · | -5% | · | ·
SMILES | KCNH2 3.1 block | RGS4 inh | hERG WT inh | GCN5L2 inh | Pin1 inhibitor | Tb PGK inh
O=[N+]([O-])c1ccc(-c2[se]c3ccccc3c2I)cc1 | · | · | · | 25µM* | · | ·
CCOc1ccc(N2C(=O)/C(=C/c3ccco3)C(=O)NC2=S)cc1 | 6 | -107% | 16 | 22µM* | ? | ?
COP(=S)(OC)Oc1nc(Cl)c(Cl)cc1Cl | · | · | · | 20µM* | · | ·
COC(=O)C1=C(c2ccc(S(C)(=O)=O)cc2)C[C@@H]2CC[C@H]1N2C(=O)N1CCC(C)CC1 | -99* | -5% | -14 | · | -4% | 8%
O=c1[nH]c(=S)n(Cc2ccc(F)cc2)c(O)c1C=NCCCn1ccnc1 | -84* | 25% | -37 | -2% | 11% | i
O=C(Nc1ccc(Oc2ccc(Cl)cc2)c(Cl)c1)c1cc(I)cc(I)c1O | -5 | -23% | -6 | 25µM* | ? | 3%
CCOC(=O)C(SP(=S)(OC)OC)c1ccccc1 (stereo not drawn) | · | · | · | -20% | · | ·
CCOC(=O)C1(CCOc2ccccc2)CCN(Cc2ccc(C)s2)CC1 | -84* | 21% | -94* | -2% | 3% | -10%
C[C@@H](C1CC[C@@]2(O)C3=CC(=O)[C@@H]4C[C@@H](O)[C@@H](O)C[C@]4(C)[C@H]3CC[C@]12C)[C@H](O)CCC(C)(C)O (stereo partly drawn) | · | -2% | · | · | -1% | ·
NCC[C@H](O)C(=O)N[C@H]1C[C@@H](N)[C@@H](O[C@H]2O[C@@H](CN)[C@@H](O)[C@@H](O)[C@@H]2N)[C@@H](O[C@H]2O[C@@H](CO)[C@@H](O)[C@@H]2O)[C@@H]1O | · | · | · | -2%[21.4 µM] | · | ·
Cc1cc(SCc2sc(-c3ccc(C(F)(F)F)c(F)c3)nc2C)ccc1OCC(=O)O | · | · | · | 32µM* | · | ·
Cc1ccc(NP(=O)(Oc2ccccc2)Oc2ccccc2)cc1 | 12 | -17% | 1 | · | -9% | 2%
CCOC(=O)C1(CCc2ccccc2)CCN(Cc2ccc3c(c2)OCCO3)CC1 | -113* | -8% | -43 | -5% | 0% | -1%
CCN(CC)C(=O)c1ccc2c(c1)C1C=CCC1C(C(=O)O)N2 (stereo not drawn) | 3 | ? | -7 | 0% | ? | 18µM*
CC1CC(O)[C@]2(O)[C@]13CC(=O)OC[C@@]2(C)[C@@](C)(O)C(=O)C3 (stereo partly drawn) | · | · | · | -3% | · | ·
COc1ccc(CNCCc2c(C)[nH]c3ccc(OC(F)(F)F)cc23)c(OC)c1 | -78* | -6% | 4 | -3% | -6% | -10%
CN1CCN(CC(=O)Nc2ccc([N+](=O)[O-])cc2C(=O)c2ccccc2)CC1 | -110* | 5% | -103* | -4% | -6% | i
CCOc1ccc(C(C)=O)cc1Cc1c(O)[nH]c(=S)[nH]c1=O | 13 | ? | 2 | 14µM* | -10% | i
Ic1ccccc1CN[C@@H]1C2CCN(CC2)[C@@H]1C(c1ccccc1)c1ccccc1 | -75* | -23% | 5 | -5% | -13% | -2%
CC(C)(C)OC(=O)N1CC[C@H]1COc1cnc[c]([Sn]([CH3])([CH3])[CH3])c1 | · | · | · | -1%[12.7 µM] | · | ·
